# p53ts 32C tox: cytotoxicity in p53ts cells at permissive temperature. Potency, µM (top dose mostly 46.1 µM), for the others: top-dose activity change, negative = cytotoxicity, usual class: cytotoxic. H1299-p53A138V at 32C, ATP luminescence viability, 24 h. 130,000 compounds, 0.93% hits;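 also: 0% = DMSO and -100% = full killing by reference compound; nearly all actives have a fitted effect of over 55% in size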
#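 ATP-content luminescence (ATPlite) read-out after 24 h compound exposure at 32C in H1299-p53A138V cells (600/well). Tested up to 46 uM. Normalized to DMSO (0%) and 100 uM tamoxifen (100% killing); Hill-fit AC50.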
# IkB sig inh: suppresses IkB signaling in ABC-DLBCL reporter cells | 110,000 compounds, 0.04% hits | Potency, µM (top dose mostly 57.1 µM), for the others: at the top dose IkBa stabilization activation | AID 445 | ABC-DLBCL IkBa-CBG/CBR dual luciferase ratio, 4 h; response scale: scaled: untreated 0%, proteasome inhibitor 100%; active = well fitted curve in the direction sought with a large enough effect in the signal ratio, not every such curve was filed as active; inconclusive = small, poorly fitted or top-dose-only effect, or a change in a side signal; the % refers to the signal ratio;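 also: the direction sought is a rising ratio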
#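 Curves were fitted separately to fusion (green), unfused (red) and ratio luminescence, then classed by r2, magnitude and activity. Cells: OCI-Ly3, 4 h compound plus doxycycline at 37C; 10 uM MG-132 defined full response.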
# Peg3 imprint: induces erasure of genomic imprints in mouse ES cells; mouse ES Peg3-LacZ reporter, beta-gal luminescence, 40 h; Potency, µM (top dose mostly 60.7 µM), inactives show at the highest dose activity change, positive = activation, most hits filed as activators; 110,000 compounds, 0.02% hits; AID 1948
#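 Each well holds 300 Peg3LacZ-Neo (maternal) female ES cells incubated 40 h at 37C, 5% CO2. LacZ is measured by BetaGlo luminescence, with AC50 and maximum efficacy derived from dose-response curves.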
# p53ts 39C kill: kills p53ts cells at the nonpermissive temperature | Potency, µM (series often up to 46.1 µM), for the others: at the highest dose activity change, negative = cell killing, actives largely listed as cytotoxic | H1299-p53A138V viability at 39C, ATP luminescence, 24 h | 130,000 compounds, 1.5% hits; also: % is scaled to controls: 0 for no effect and ±100 for the full control effect; nearly all actives have a fitted effect of over 55% in size
# * marks the source's active call; other numbers are inactive results; ? = inconclusive; · = no result shown; ! = a repeat was not active; [ ] = dose if it differs, or a comment. Rows were chosen to be rich in hits. Some 1.7% of all compounds tested hit in one or more screens of this group. Unless noted, calls follow the shape of the dose curve; as a rule, active = well fitted curve in the direction sought with a large enough effect; inconclusive = small, poorly fitted or top-dose-only effect, or another doubt; inactive = no such curve, though single readings can be large; an effect the other way counts as inactive or inconclusive. Potency is read from the fitted curve at half-maximal effect.
SMILES,p53ts 32C tox,IkB sig inh,Peg3 imprint,p53ts 39C kill
COc1cc(NC(=O)c2ccc3oc(=O)c(S(=O)(=O)c4ccccc4)cc3c2)cc(OC)c1,15.8µM*,?,-6.4%[10.9 µM],?
c1cncc(Nc2nc(-c3cccnc3)cs2)c1,8.8%,-9.1%,-15.1%,2.2%
COc1ccc(NC(=O)c2oc3ccc4c(c3c2C)C(=O)CC(C)(C)O4)cc1OC,10µM*,?,?,3.98µM*
COc1ccc2oc(=O)c(C(=O)Nc3cccc(C(=O)O)c3)cc2c1,7.94µM*,?,-89.3%[10.9 µM],5.01µM*
O=C(Nc1ccc2c(c1)nc1n2CCOC1)c1ccco1,7.94µM*,?,-30.4%,?
CCN1CCCC1Cn1c(-c2ccccc2)nc2c(N3CCOCC3)nc(C)nc21 (centres undefined),-9.9%,·,-1.1%,-21.4%
Cc1ccc(/C=C/c2nc3ccccc3n2S(=O)(=O)c2ccc(Br)cc2)cc1,5.01µM*,?,-16.3%[10.9 µM],6.31µM*
O=C(Oc1ccc2c(c1)OCO2)c1cccs1,-2.1%,0.0%,-2.0%,-9.6%
NC(=O)Cn1c(=O)n(CCCCCC(=O)NCc2ccccc2)c(=O)c2sccc21,-3.2%,-2.5%,12.1%[10.9 µM],10.7%
Cc1ccc(CNC(=O)CC(C)CC2=NS(=O)(=O)c3ccccc3N2)cc1 (centres undefined),2.0%,-1.4%,?,5.2%
c1ccc(-c2cn3c4c(sc3n2)CCCC4)cc1,1µM*,?,-87.9%,0.631µM*
N[C@@H](Cc1c[nH]c2ccccc12)C(=O)NCC(=O)O,·,-0.1%[11.4 µM],·,·
CSc1ccccc1NC(=O)CCS(=O)(=O)c1nc(-c2ccc3c(c2)OCO3)cc(C(F)(F)F)n1,?,-1.7%,-6.9%[10.9 µM],3.98µM*
CCOc1ccccc1NC(=O)c1ccc2c(Cl)c3c(nc2c1)CCCC3,-12.0%,?,?,-21.4%
C=C1CC[C@@H]2[C@](C)(CC[C@@H](O)[C@]2(C)CO)[C@@H]1C/C=C1/C(=O)OC[C@H]1O,·,9.9%[11.4 µM],·,·
Cn1c(-c2ccc3c(c2)OCO3)cnc1N,-13.5%,0.0%,-18.1%,-14.7%
COc1ccc(NC(=O)N2CCN(c3cc(-c4noc(C)n4)ccc3C)CC2)c(OC)c1,7.7%,0.8%,-11.8%[10.9 µM],-26.4%
CCn1nnc2cc(C(=O)Nc3ccc(OC)cc3)ccc21,-10.5%,-1.8%,-4.7%[10.9 µM],-29.3%
Cc1ccc(NC(=O)CSCn2nnc3c(=O)[nH]c(Cc4ccc(F)cc4)nc32)c(C)c1,10.2%,-1.5%,-11.4%[10.9 µM],2.3%
O=C(O)c1ccc(Cl)c(S(=O)(=O)Nc2ccccc2)c1,4.2%,·,·,-3.5%
COc1ccc(C(=O)NC(=O)Nc2cc(C)ccn2)cc1,1.26µM*,12.2%,-95.8%,1.26µM*
CC(=O)[C@]1(O)Cc2c(O)c3c(c(O)c2[C@@H](O[C@H]2C[C@H](N)[C@H](O)[C@H](C)O2)C1)C(=O)c1c(O)cccc1C3=O,·,·,-47.9%,·
Cc1ccccc1CSc1ccc(-c2cccs2)nn1,?,-0.8%,-13.4%[10.9 µM],11.2µM*
COC(=O)c1ccccc1NC(=O)c1nc(S(=O)(=O)Cc2ccccc2F)ncc1Cl,3.8%,12.0%,12.7%[10.9 µM],15.9%
CC(C)Nc1ccc(-c2nc(-c3ccccn3)no2)cc1[N+](=O)[O-],-9.2%,0.1%,-15.9%[10.9 µM],-2.8%
SMILES,p53ts 32C tox,IkB sig inh,Peg3 imprint,p53ts 39C kill
Cc1cc(C)nc(SC2=CS(=O)(=O)c3ccccc32)n1,-29.6%,?,-26.8%,?
COc1cc(COc2cc(N)c(Cl)cc2C(=O)CCC2CCN(CCNS(C)(=O)=O)CC2)cc(OC)c1,31.6µM*,?,-21.5%,31.6µM*
CC(=O)c1sc(Nc2nc3ccc(F)cc3s2)nc1C,20µM*,?,-46.7%,?
COc1ccc(C(=O)Nc2ccc(OC)c(OC)c2)cc1,?,-0.2%,-54.1%,?
Cc1c(C(=O)N2CCCC2)oc2c1-c1nn(CC(=O)NC(C)c3ccccc3)cc1CC2 (centres undefined),13.0%,-1.2%,-8.4%[10.9 µM],8.9%
Cc1ccc(Cl)cc1-n1ncc2c(N3CCN(Cc4ccccc4)CC3)ncnc21,15.8µM*,?,-14.8%[10.9 µM],20µM*
CC(C)CCN1CCc2nc(-c3ccccc3)c3c(c2C1)COC(C)C3 (centres undefined),7.4%[9.22 µM],·,·,6.7%[9.22 µM]
CCCc1nn2c(=O)cc(COC(=O)c3cccs3)nc2s1,-5.8%,60.9%,-10.0%[10.9 µM],7.5%
O=C(Cc1cc(=O)[nH]c(=O)[nH]1)NCCN1CCOCC1,12.6µM*,0.7%,-49.6%,?
O=C(O)CSCCc1ccccc1,1.6%[9.22 µM],-0.1%[11.4 µM],-4.0%[10.9 µM],5.4%[9.22 µM]
[N-]=[N+]=Nc1nc2c(N)ncnc2n1C1OC(CO)C(O)C1O (centres undefined),2µM*,·,-7.3%,2.51µM*
CCn1nc(-c2ccccc2)c(-c2ccccc2)c(C(=O)Nc2nc(C)c(C(=O)N(C)C)s2)c1=O,10.6%,?,-6.0%[10.9 µM],-16.9%
O=C(O)CCc1nc(-c2ccccc2-n2cccc2)no1,-3.2%[9.22 µM],-1.0%[11.4 µM],-7.7%[10.9 µM],-1.9%[9.22 µM]
CCCCC(=O)Nc1ccc2nc(SCC(=O)N3CCc4ccccc43)sc2c1,-6.8%,?,-11.3%[10.9 µM],-19.2%
CN1c2cc(Cl)ccc2-c2nc(SCC(=O)Nc3ccc(F)cc3F)ncc2S1(=O)=O,-12.2%,4.4%,-7.5%[10.9 µM],10µM*
CN(C)c1ccc(-c2nc(-c3cccs3)c(-c3cccs3)[nH]2)cc1,13.0%,?,-15.7%[10.9 µM],?
O=C(CC1(O)C(=O)N(CCc2ccccc2)c2ccc(Br)cc21)c1ccccc1O (centres undefined),-0.4%,?,-6.1%[10.9 µM],20µM*
COCCn1c(C)cc(C(=O)COC(=O)c2c(C)nn(Cc3ccccc3)c2C)c1C,6.7%,?,9.9%,10.9%
CN(C)CCCCNC(=O)c1ccc(-n2c(=O)c(=O)[nH]c3ccccc32)cc1,-10.4%,·,·,-6.9%
CCN(CCCNC(=O)c1cc2c(=O)[nH]c3ccc(C)cc3c2s1)Cc1ccccc1,12.6µM*,?,-23.1%[10.9 µM],12.6µM*
COc1ccc(-c2cc(C(=O)N/N=C\c3cc(OC)c(OC)c(OC)c3)[nH]n2)cc1,-24.3%,·,·,-23.2%
COc1ccccc1C(=O)Nc1ccc2c(c1)nc1n2CCSC1,3.98µM*,6.3%,-51.5%,3.16µM*
CCOc1ccc(-c2nc3ccccc3c(=O)o2)cc1,2.51µM*,?,-35.6%[10.9 µM],2.51µM*
COCCNC(=O)CN1CCC(n2c(C)nc3cc(C(F)(F)F)ccc32)CC1,3.2%,-0.4%,-4.8%,0.0%
O=C(O)c1ccc2cc(-c3ccc(O)c(C45CC6CC(CC(C6)C4)C5)c3)ccc2c1,20µM*,·,-27.0%,?
CC(C)Oc1ccc(C(=O)Nc2nnc(SCC(=O)N3CCOCC3)s2)cc1,0.631µM*,·,·,0.501µM*
COc1ccc(C)c2sc(N(Cc3cccnc3)C(=O)CCc3ccccc3)nc12,-0.5%,?,8.8%[10.9 µM],-17.9%
COc1ccc(OCC(=O)Nc2ccc3c(c2)nc2n3CCSC2)cc1,-3.9%,-0.4%,3.6%,-12.3%
